The values below come from ChEMBL document CHEMBL1961873, “Compounds: GSK PKIS; Assays: Nanosyn kinase panel” (2012).

Test [1] addresses Tyrosine-protein kinase receptor UFO (Homo sapiens) (UniProt P30530). The note with it: at 1 µM.
In test [2] the target is Tyrosine-protein kinase Blk (Homo sapiens) (UniProt P51451). Conditions: at 0.1 µM.
Test [3] shares this target. The note with it: at 1 µM.
Test [4] concerns the target T1, Cytoplasmic tyrosine-protein kinase BMX (Homo sapiens) (UniProt P51813).
T1 sequence (whole entry): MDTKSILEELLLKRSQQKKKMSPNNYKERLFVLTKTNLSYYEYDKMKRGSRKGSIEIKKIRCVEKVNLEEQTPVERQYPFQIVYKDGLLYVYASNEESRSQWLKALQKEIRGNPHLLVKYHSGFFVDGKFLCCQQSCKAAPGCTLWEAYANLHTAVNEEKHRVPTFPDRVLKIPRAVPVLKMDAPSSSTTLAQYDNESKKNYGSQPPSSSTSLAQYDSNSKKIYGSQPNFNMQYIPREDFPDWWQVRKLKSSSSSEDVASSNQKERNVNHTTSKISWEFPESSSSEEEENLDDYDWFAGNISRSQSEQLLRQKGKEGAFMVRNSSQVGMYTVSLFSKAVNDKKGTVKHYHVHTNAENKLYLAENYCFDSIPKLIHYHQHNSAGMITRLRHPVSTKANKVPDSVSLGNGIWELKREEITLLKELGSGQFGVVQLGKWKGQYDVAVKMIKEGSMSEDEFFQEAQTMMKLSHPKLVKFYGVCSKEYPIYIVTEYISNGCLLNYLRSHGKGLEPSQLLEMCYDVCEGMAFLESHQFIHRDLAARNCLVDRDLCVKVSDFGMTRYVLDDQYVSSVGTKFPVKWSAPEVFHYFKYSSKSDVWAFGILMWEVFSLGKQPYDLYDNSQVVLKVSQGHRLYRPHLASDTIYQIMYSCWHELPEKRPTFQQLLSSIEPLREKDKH
Conditions: at 0.1 µM.

Test [5] addresses T1, Cytoplasmic tyrosine-protein kinase BMX (Homo sapiens). Conditions: at 1 µM.
Test [6] has as its target Protein-tyrosine kinase 6 (Homo sapiens) (UniProt Q13882). The note with it: at 0.1 µM.
Test [7] has the same target. Conditions: at 1 µM.
The target of test [8] is Tyrosine-protein kinase BTK (Homo sapiens) (UniProt Q06187). Conditions: at 0.1 µM.
For test [9] the target is unchanged. The note with it: at 1 µM.
Test [10] deals with Tyrosine-protein kinase CSK (Homo sapiens) (UniProt P41240). The note with it: at 0.1 µM.

SMILES strings stand for the structures.

Sequence of Tyrosine-protein kinase receptor UFO (Homo sapiens) (P30530 whole entry): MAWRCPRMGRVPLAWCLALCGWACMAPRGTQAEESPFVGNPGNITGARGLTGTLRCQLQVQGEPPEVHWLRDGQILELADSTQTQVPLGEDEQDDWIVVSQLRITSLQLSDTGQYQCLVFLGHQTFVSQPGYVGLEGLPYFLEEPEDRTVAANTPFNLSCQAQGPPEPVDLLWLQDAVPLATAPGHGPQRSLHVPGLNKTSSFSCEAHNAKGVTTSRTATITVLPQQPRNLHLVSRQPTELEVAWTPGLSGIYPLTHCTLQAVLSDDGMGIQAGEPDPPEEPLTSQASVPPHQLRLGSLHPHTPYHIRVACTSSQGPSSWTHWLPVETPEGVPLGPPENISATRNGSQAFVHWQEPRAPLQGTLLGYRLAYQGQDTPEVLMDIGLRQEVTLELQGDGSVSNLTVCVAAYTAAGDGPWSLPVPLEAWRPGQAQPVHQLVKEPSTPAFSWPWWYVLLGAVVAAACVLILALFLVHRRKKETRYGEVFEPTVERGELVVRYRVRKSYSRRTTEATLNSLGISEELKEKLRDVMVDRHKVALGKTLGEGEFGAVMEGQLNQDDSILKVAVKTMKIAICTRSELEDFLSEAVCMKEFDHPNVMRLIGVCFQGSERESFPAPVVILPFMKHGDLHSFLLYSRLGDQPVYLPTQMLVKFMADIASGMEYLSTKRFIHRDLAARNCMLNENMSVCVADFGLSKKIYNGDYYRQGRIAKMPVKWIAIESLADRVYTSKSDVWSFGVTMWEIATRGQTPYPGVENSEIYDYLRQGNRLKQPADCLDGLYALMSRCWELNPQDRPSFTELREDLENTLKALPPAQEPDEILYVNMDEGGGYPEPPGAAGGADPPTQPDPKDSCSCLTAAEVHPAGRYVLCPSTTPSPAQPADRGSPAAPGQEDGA
Sequence of Protein-tyrosine kinase 6 (Homo sapiens) (Q13882 whole entry, looked up): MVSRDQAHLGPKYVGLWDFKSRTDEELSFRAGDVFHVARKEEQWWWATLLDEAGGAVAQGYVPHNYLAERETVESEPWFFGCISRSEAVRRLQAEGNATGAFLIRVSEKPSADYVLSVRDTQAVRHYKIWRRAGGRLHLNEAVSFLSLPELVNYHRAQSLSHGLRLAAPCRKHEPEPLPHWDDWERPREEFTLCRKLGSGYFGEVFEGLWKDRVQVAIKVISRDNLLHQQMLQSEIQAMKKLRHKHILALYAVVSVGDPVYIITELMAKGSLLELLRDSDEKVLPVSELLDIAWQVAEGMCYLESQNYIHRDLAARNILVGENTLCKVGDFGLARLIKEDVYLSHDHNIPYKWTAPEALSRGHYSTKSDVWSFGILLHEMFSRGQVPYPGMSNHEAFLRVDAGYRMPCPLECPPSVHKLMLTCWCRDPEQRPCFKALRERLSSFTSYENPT
Sequence of Tyrosine-protein kinase BTK (Homo sapiens) (Q06187 whole entry): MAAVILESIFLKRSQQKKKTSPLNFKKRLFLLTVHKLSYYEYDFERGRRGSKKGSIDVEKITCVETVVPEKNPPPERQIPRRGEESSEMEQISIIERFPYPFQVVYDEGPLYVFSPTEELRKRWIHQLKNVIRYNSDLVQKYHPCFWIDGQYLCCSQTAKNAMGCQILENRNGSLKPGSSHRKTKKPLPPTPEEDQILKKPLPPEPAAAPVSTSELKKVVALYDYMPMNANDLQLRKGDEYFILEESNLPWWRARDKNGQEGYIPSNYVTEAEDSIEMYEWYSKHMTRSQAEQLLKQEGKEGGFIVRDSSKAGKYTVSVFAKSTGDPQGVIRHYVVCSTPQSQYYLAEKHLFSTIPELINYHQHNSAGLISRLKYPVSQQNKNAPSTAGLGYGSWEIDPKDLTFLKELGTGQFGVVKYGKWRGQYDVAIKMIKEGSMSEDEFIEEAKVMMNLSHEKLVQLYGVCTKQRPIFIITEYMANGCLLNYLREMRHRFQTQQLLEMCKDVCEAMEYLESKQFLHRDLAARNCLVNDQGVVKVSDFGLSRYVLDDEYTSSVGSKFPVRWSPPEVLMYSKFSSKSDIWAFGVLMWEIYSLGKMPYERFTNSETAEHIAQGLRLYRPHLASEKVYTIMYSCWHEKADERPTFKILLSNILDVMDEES
Sequence of Tyrosine-protein kinase Blk (Homo sapiens) (P51451 2-505 limits assumed): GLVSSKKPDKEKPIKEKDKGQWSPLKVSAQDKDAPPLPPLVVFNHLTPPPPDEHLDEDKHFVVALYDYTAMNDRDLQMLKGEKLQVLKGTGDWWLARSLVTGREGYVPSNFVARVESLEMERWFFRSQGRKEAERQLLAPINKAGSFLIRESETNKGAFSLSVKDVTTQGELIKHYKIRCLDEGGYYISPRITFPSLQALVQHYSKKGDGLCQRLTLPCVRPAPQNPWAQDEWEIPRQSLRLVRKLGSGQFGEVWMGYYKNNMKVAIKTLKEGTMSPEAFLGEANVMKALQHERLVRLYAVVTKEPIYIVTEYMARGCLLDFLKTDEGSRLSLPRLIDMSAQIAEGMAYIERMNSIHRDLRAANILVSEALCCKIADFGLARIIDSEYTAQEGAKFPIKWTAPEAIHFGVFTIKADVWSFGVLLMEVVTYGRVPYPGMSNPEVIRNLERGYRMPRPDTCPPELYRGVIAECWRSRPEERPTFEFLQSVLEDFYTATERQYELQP
Sequence of Tyrosine-protein kinase CSK (Homo sapiens) (P41240 2-450 limits assumed): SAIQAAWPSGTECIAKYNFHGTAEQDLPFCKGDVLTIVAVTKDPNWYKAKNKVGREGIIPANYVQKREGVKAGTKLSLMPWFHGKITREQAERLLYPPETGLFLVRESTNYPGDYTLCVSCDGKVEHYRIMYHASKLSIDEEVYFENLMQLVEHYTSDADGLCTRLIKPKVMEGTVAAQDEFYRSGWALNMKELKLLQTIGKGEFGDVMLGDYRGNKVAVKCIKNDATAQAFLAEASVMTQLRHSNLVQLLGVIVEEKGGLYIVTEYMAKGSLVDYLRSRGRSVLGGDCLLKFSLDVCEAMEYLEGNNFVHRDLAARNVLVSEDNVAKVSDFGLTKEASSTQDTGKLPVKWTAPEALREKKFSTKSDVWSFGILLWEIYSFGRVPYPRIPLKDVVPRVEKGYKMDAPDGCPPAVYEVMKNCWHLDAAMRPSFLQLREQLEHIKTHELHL

As a reminder, the inhibition is the change of the read-out against control, counted positive when it falls. Regarding `CCCN1CCC(Oc2cc(Nc3nc(Nc4cccc(F)c4C(N)=O)c4cc[nH]c4n3)c(OC)cc2Cl)CC1`, the inhibition in [1] is 6.29%; in [2] it was 0.32%; in test [3], 4.43%; in [4], -3.07%; in test [5], 0.44%; in test [6] it was 2.81%. Moreover, the inhibition in test [7] was 14.8%; in [8], 0.06%; in [9], 0.8%; in test [10] it was -0.02%.
For the compound `CCc1cccc(NC(=O)Nc2ccc(Oc3ccc4nc(NC(=O)OC)[nH]c4c3)cc2)c1`, the inhibition in [1] was 25.5%; in [2], 2.34%; in [3] it was 0.6%; in [4], -1.67%; in [5], 1.67%; in test [6], 1.3%. The inhibition in test [7] is 1.76%; in test [8] it was 1.67%; in test [9], 1.57%; in test [10] it was 4.01%.
`Cc1cc(O)cc(C)c1/C=C/c1cncc(-c2nn[nH]n2)c1`: the inhibition in [1] is -3.63%; in test [2], 0.83%; in test [3] it was 48.1%; in test [4] it was 11.2%; in [5] it was 66.3%; in [6], 29.6%. Moreover, the inhibition in [7] is 86.3%; in [8] it was -0.39%; in test [9] it was 7.14%; in [10], 8.08%.
With `CS(=O)(=O)CCNCc1ccc(-c2ccc3ncnc(Nc4ccc(OCc5cccc(F)c5)c(C(F)(F)F)c4)c3c2)o1`, the inhibition is -5.02% in [1]; 2.7% in [2]; 3.9% in test [3]; 3.53% in [4]; 3.77% in test [5]; 4.08% in test [6]. Moreover, the inhibition in test [7] is 5.42%; in test [8], 0.73%; in test [9] it was -0.77%; in test [10], 2.85%.
As for `CS(=O)(=O)CCN(CC#N)Cc1ccc(-c2ccc3ncnc(Nc4ccc(OCc5cccc(F)c5)c(Cl)c4)c3c2)o1`, the inhibition is -5.07% in [1]; -2.59% in test [2]; -2.7% in [3]; 1.65% in [4]; 3.9% in test [5]; 2.35% in test [6]. For the same compound, the inhibition was 4.81% in test [7], -4.96% in test [8], -5.01% in test [9] and 3.24% in test [10].
For `O=C1NC(=O)C(c2cccc(Cl)c2)=C1Nc1ccc(O)c(Cl)c1`, the inhibition in test [1] was -0.83%; in [2] it was 0.13%; in test [3], 5.96%; in test [4], 4.05%; in [5], 1.46%; in [6] it was -2.09%. Also, the inhibition in test [7] was -2.04%; in test [8] it was -0.33%; in test [9] it was 1.57%; in [10] it was 0.82%.
With `CCn1c(-c2nonc2N)nc2ccncc21`, the inhibition was 1.22% in [1]; 0.68% in [2]; 2.01% in test [3]; 3.88% in test [4]; -0.38% in [5]; -0.74% in [6]. Moreover, the inhibition in [7] was -3.65%; in test [8], -0.43%; in test [9] it was 1.46%; in test [10], -1.68%.
Take `CS(=O)(=O)CCNCc1nc(-c2ccc3ncnc(Nc4ccc(F)c(Cl)c4)c3c2)cs1`: the inhibition in test [1] came to 0.38%; in test [2] it was 1.92%; in test [3], 7.95%; in test [4] it was 0.99%; in [5] it was 7.67%; in [6], 1.05%. The inhibition in test [7] was 5.15%; in test [8] it was 0.64%; in [9], 4.51%; in test [10], 2.86%.
Turning to `COc1ccc(-c2nn3ncccc3c2-c2ccnc(Nc3ccc(Cl)c(C(F)(F)F)c3)n2)cc1`, the inhibition in test [1] was -2.97%; in test [2], 1.79%; in test [3], 2.85%; in test [4], 2.75%; in test [5], 2.33%; in [6], 3.82%. In addition, the inhibition in test [7] was 4.81%; in [8], 0.66%; in test [9], 0.36%; in test [10] it was -0.37%.
With `COc1cc(C)c(NC(=O)CN(C)C)cc1Nc1nc(Nc2cccc(F)c2C(N)=O)c2cc[nH]c2n1`, the inhibition in test [1] turned out to be 63.7%; in [2], 0.68%; in test [3], 4.45%; in test [4], 0.07%; in [5], 2.64%; in test [6], 3.06%. Further, the inhibition in [7] was determined as 23.8%; in [8], 0.31%; in [9] it was 0.16%; in test [10], 1.05%.
In the case of `COc1ccccc1Nc1ncc(-c2ccccc2)o1`, the inhibition in [1] was -5.15%; in [2] it was 4.5%; in [3] it was 5.8%; in test [4], 4.01%; in test [5] it was 6.53%; in test [6], 2.03%. Besides, the inhibition in test [7] turned out to be 6.6%; in test [8], 0.53%; in [9] it was 3.39%; in [10], 2.72%.
Turning to `Fc1cccc(COc2ccc(Nc3ncnc4sc(-c5cccs5)cc34)cc2Cl)c1`, the inhibition in test [1] is 1.51%; in test [2] it was 1.15%; in test [3] it was 3.35%; in test [4], 1.58%; in test [5], 4.35%; in test [6] it was -1.94%. Besides, the inhibition is 2.02% in test [7], -0.95% in [8], -0.95% in [9] and 2.73% in test [10].
On to `Nc1nc(-c2ccc3c(c2)C(=Cc2cc(Br)c(O)c(Br)c2)C(=O)N3)cs1`, for which the inhibition in [1] was 2.96%; in test [2], -4.1%; in test [3] it was 5.56%; in test [4], -0.96%; in [5], -0.09%; in test [6], -1.42%. For the same compound, the inhibition in test [7] was 0.1%; in test [8] it was -1.45%; in test [9] it was -0.23%; in [10], -4.69%.
For the compound `CC1=C(C(=O)Nc2ccc3[nH]ncc3c2)C(c2ccc3ccccc3c2)CC(=O)N1` (stereo not given), the inhibition in test [1] was -3.18%; in test [2], 13.4%; in test [3] it was 58.5%; in test [4] it was -1.63%; in test [5], 3.91%; in test [6], 3.76%. For the same compound, the inhibition in [7] is 6.55%; in test [8], 0.23%; in test [9] it was 11.4%; in [10] it was 4.44%.
`NS(=O)(=O)c1cccc(-c2ccc3c(NC(=O)C4CC4)n[nH]c3c2)c1`: the inhibition in test [1] was 2.37%; in test [2] it was -0.75%; in test [3], 0.74%; in test [4], -2.14%; in test [5], 0.66%; in test [6], -2.66%. Also, the inhibition was 0.49% in [7], -0.13% in test [8], -1.52% in test [9] and -7.29% in [10].
For the compound `Nc1ncnc2occ(-c3ccc(NC(=O)Nc4cccc(C(F)(F)F)c4)cc3)c12`, the inhibition in [1] is 45.3%; in test [2] it was 7.81%; in test [3], 49.1%; in test [4], 20.4%; in [5], 71.3%; in test [6] it was 2.23%. The inhibition amounted to 7.46% in test [7], 0.15% in [8], 6.68% in test [9] and 7.62% in [10].
